# Results from PubChem BioAssay (NCI).
# The panel holds about 83,000 compounds, 20% with a hit somewhere; the sample as a whole holds those more often.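 Testing used 96-well plates and a 48-hour single-concentration exposure. Example: -40 means 40% of the starting cells died.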 Values without a mark were called inactive. Calls of active or inactive are those of the source. How the source made its calls: active means growth percent below 10; inactive means the rest.
# Tests used:
# Assay in all cases: NCI-60 one-dose screen, 48 h (100 = growth as untreated, 0 = no growth, -100 = all killed)
# Settings in all cases: 10 µM unless noted
# HCT-15 colon = system: HCT-15 colon
# HT29 colon = system: HT29 colon
# SNB-75 CNS = system: SNB-75 CNS
# SNB-19 CNS = system: SNB-19 CNS
# U251 CNS = system: U251 CNS
# PC-3 prostate = system: PC-3 prostate
# SK-MEL-5 melanoma = system: SK-MEL-5 melanoma
# UACC-62 melanoma = system: UACC-62 melanoma
# LOX IMVI melanoma = system: LOX IMVI melanoma
# SK-MEL-28 melanoma = system: SK-MEL-28 melanoma
Structure (SMILES),growth (HCT-15 colon),growth (HT29 colon),growth (SNB-75 CNS),growth (SNB-19 CNS),growth (U251 CNS),growth (PC-3 prostate),growth (SK-MEL-5 melanoma),growth (UACC-62 melanoma),growth (LOX IMVI melanoma),growth (SK-MEL-28 melanoma)
CCCCN1C(=O)/C(=c2\sc3n(c2=O)C2C(NN=3)N(CC)C(=O)N2CC)c2cccc(C)c21 (stereo not given),14.9%,16.5%,14.1%,39.4%,39.1%,34.4%,29.6%,38.7%,42.4%,68.2%
COc1ccc(/C(=N\N=C(N)N)c2ccc(Cl)cc2)cc1OC,77.3%,54.9%,46.2%,72.9%,72.4%,44%,93%,80.2%,58.3%,96.5%
CN1CCN(c2ccc(Nc3nc(NCCCNS(=O)(=O)c4ccc(Cl)cc4)c4sccc4n3)cc2)CC1,6.7% (active),-69.7% (active),19.8%,39.5%,-11.3% (active),51.5%,-91.1% (active),-30.5% (active),-84.6% (active),-71.9% (active)
O=c1[nH][nH]c(-c2ccc(F)cc2)c1-c1nc2ccccc2s1,85%,110%,88.4%,80.5%,98.8%,90.3%,98.8%,81.8%,93.1%,97.7%
O=C(Nc1ccc(N2CCOCC2)cc1)Nc1ccc2c(ccn2C(=O)c2cccc(F)c2)c1,78.6%,76%,12.3%,46.9%,41.5%,49.3%,69.4%,42.3%,23%,59.2%
CCCCSC1=C(Cl)CN(c2ccc(Cl)cc2)C1=O,96.1%,105%,104%,93.3%,93.6%,98.4%,98.3%,93.4%,62.4%,102%
CCOC(=O)c1c(NC(=O)c2cccc(C(F)(F)F)c2)sc2c1CCC(=O)C2,18.9%,65.4%,31.6%,21.4%,3.77% (active),3.56% (active),38%,30.9%,9.07% (active),89.2%
O=C(CN1CCN(c2cc(=O)[nH]c3ccc(F)cc23)CC1)N(c1ccccc1)c1ccccc1,97.7%,110%,71.3%,93.4%,107%,96.5%,100%,98%,101%,111%
C#CCOc1ccc(-c2csc(NC(=O)C=C)n2)cc1NS(=O)(=O)c1cccc2c(N(C)C)cccc12,-9.26% (active),12.6%,1.15% (active),71.2%,47.7%,53.6%,63.6%,37.1%,-91% (active),14.9%
CCOP(=O)(OCC)OC[C@]12CC[C@@H](C)[C@H](C)C1C1=CC[C@@H]3[C@@]4(C)CCCNC(C)(C)[C@@H]4CC[C@@]3(C)[C@]1(C)CC2 (stereo not given in full),-8.25% (active),-30.6% (active),66.8%,17%,-59.1% (active),10.9%,-8.29% (active),-12.6% (active),-86.3% (active),-2.47% (active)
O=C(Nc1cccc(C(F)(F)F)c1)N1CCN(c2cc(-c3cn(-c4ccccc4)nc3-c3cccc(O)c3)ccn2)CC1,22.2%,24.5%,71.8%,57.4%,48.1%,28.2%,40.2%,40%,25.5%,55%
O=C1/C(=C/C=C/c2ccco2)SC(=S)N1Cc1ccccc1,65%,110%,84.7%,89.2%,92.3%,101%,98.8%,82.1%,96.4%,101%
C#CCN(C)CCCOc1ccc(NCc2ccc(/C=C/C(=O)NO)cc2)cc1Cl,8.05% (active),8.52% (active),9.93% (active),8.74% (active),-13.3% (active),19%,-87.2% (active),-53.7% (active),-69.5% (active),-14.4% (active)
O=C(/C=C/c1csc(Br)n1)NO,49%,11.3%,9.37% (active),38.5%,31.4%,44.3%,-33.1% (active),-2.56% (active),-13.8% (active),33.4%
COc1ccc(/C=N/NC(=O)CSc2nc(-c3cnccn3)cc(-c3cccs3)c2C#N)cc1OC,89.1%,60.9%,81.9%,78.1%,21%,80.8%,34.8%,19.8%,59.9%,98.2%
CCOC(=O)c1ccccc1NC1=C(Cl)C(=O)c2nc(C)ccc2C1=O,91.7%,112%,81.1%,92.8%,104%,96.8%,99.9%,95%,98.7%,107%
C#Cc1cc(C(=O)Nc2ccc(CNCCN3CCOCC3)c(C(F)(F)F)c2)ccc1C,88%,68.8%,76%,96.1%,80.7%,89.3%,94.2%,93.9%,1.04% (active),93.6%
COc1ccccc1/C=C1\Oc2ccc(O)c(O)c2C1=O,77.5%,105%,82.6%,86.4%,86.8%,98.7%,99%,92.1%,83.5%,94%
C/C(=N\NC(=O)Nc1ccccc1)c1nnn(-c2ccc([N+](=O)[O-])cc2)c1C,105%,116%,100%,100%,102%,99.7%,99.6%,99.6%,102%,106%
CCn1c2ccc(/C=N/N(C)S(=O)(=O)CCN(C)C)cc2c2cc(/C=N/N(C)S(=O)(=O)CCN(C)C)ccc21,26.2%,44.8%,87.1%,85.8%,64.8%,85.8%,62.4%,81.7%,-15.3% (active),87.9%
N#Cc1c(-c2cccs2)cc(-c2cnccn2)nc1SCC(=O)N/N=C/c1ccc(Cl)cc1,98.5%,104%,95.8%,105%,100%,93.9%,101%,91.3%,92%,110%
COCCOc1ccc2ncc(C#Cc3cncc(C(=O)Nc4ccc(CN5CCN(C)CC5)c(C(F)(F)F)c4)c3)n2n1,0.122% (active),15.6%,4.29% (active),18.1%,37.9%,35%,67.4%,31.5%,-88.9% (active),-49.4% (active)
